Experimental data taken from PubChem BioAssay.
Unmarked numbers belong to inactive results. Records with an inconclusive call do not appear. For part of these data: Potency and affinity values are given separately. Active and inactive are the calls of the source. Unless noted, the rule behind the calls is not given here.

How the values were obtained:
[1] = antimalarial activity against Dd2 strain (AID 2302;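 active = growth inhibition above 50% at the single 2 µM test dose, taken to imply half-maximal potency below 2 µM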;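 note: 0% = DMSO untreated growth and 100% = chloroquine plus artemisinin killed control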); conditions: P. falciparum Dd2 in RBCs, LDH growth readout, 72 h; at 2 µM; hits give high values
[2] = HepG2 cytotoxicity, primary screen, cytotoxicity control for P. falciparum antimalarial project, cell-based, ATP luminescence (AID 2303;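 active = inhibition above 50%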;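 note: 0% = DMSO wells and 100% = digitonin-killed cells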); conditions: HepG2 viability, 24-48 h, at 10 µM, hits give high values
[3] = target: L-lactate dehydrogenase (Plasmodium falciparum (isolate CDC / Honduras)) (UniProt Q27743); assay: PfLDH activity inhibition – cell lysate, 3D7 strain, counter-screen for P. falciparum growth inhibition project (AID 2304);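 note: 0% = vehicle and 100% = reference inhibitor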; conditions: P. falciparum 3D7 crude extract, LDH APAD/NBT absorbance; at 2 µM; hits give high values
[4] = inhibition of 3D7 malaria parasite growth – strain 3D7 (AID 2306);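 note: 0% = DMSO wells and 100% = chloroquine plus artemisinin control wells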; conditions: P. falciparum 3D7 erythrocytic growth, LDH absorbance, 72 h; at 2 µM; hits give high values
[5] = target: Calcium-dependent protein kinase 1 (Plasmodium falciparum (isolate 3D7)) (UniProt P62344); assay: PfCDPK1 kinase inhibitors, biochemical, TCAMS library (AID 1159585; cut-off not given, nearly all actives have IC50 up to about 0.98 µM;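 note: inhibitors leave more ATP so luminescence rises with inhibition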); conditions: recombinant PfCDPK1, Kinase-Glo ATP depletion luminescence
[6] = target: Plasmodium falciparum protein kinase 6 (PK6, PF3D7_1337100) (UniProt Q8IDW1); assay: PfPK6 kinase inhibitors, biochemical, TCAMS library (AID 1159586); conditions: recombinant PfPK6, Kinase-Glo ATP depletion luminescence
[7] = target: Protein kinase 7 (PK7), Plasmodium falciparum 3D7 (PF3D7_0213400) (UniProt Q7YTF7); assay: inhibition of Plasmodium PK7 catalytic activity – biochemical, TCAMS antimalarial set, Kinase-Glo luminescence (AID 1159587); conditions: recombinant PfPK7, Kinase-Glo ATP depletion luminescence
[8] = target: Calcium-dependent protein kinase 4 (Plasmodium falciparum (isolate 3D7)) (UniProt Q8IBS5); assay: PfCDPK4 kinase inhibitors, biochemical, TCAMS library (AID 1159588; cut-off not given, nearly all actives have IC50 up to about 0.91 µM); conditions: recombinant PfCDPK4, Kinase-Glo ATP depletion luminescence
[9] = growth inhibition of DIPG glioma cells, dose response, cell-based, SU-DIPG-XIII, MIPE5.0, CellTiter-Glo, qHTS (AID 1347064; cut-off not given, nearly all actives have AC50 up to about 23 µM;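 for AC50: cells exposed to compound for 48 hours before the viability read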); conditions: SU-DIPG-XIII viability, CellTiter-Glo ATP luminescence
[10] = test system: Aerobactin synthetase IucA (Klebsiella pneumoniae); assay: IucA aerobactin synthetase inhibitors, biochemical, Tocris library, absorbance (AID 1345561); conditions: purified IucA enzyme assay, absorbance (OD) read-out; hits give low values;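 tested at 8 µM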;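 note: 100% = enzyme without compound and 0% = no enzyme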
[11] = inhibitors of Cryptococcus chitosan production, flow cytometry, Cibacron Brilliant Red staining (AID 1347148); conditions: Cryptococcus neoformans chitosan, hits give low values; at 99.1 µM unless noted;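 note: compound exposure lasted three days at 37 degrees C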
[12] = target: Tyrosine-protein kinase ABL1 (Homo sapiens) (UniProt P00519); assay: PubChem AID 493040; conditions: kinase panel binding, pKi
[13] = circadian clock period modulators, cell-based, LOPAC library, luminescence reporter (AID 2774); conditions: circadian reporter cells, at 7 µM, actives lie on both sides;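 note: values are relative to mean of DMSO wells on each plate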
[14] = test system: Hepatitis C virus NS3 helicase; assay: HCV NS3 helicase inhibitors, primary screen, biochemical, fluorescence polarization, LOPAC1280 library (AID 687035; in the data active = inhibition above about 37%); conditions: Purified HCV NS3 helicase, Cy5-dT15 ssDNA binding fluorescence polarization; hits give high values; concentration not given here
[15] = Cy5 fluorescence quenching or enhancement artefacts, artefact control for HCV NS3 helicase inhibitor project, biochemical, LOPAC1280 (AID 687037); conditions: Cy5-DNA-NS3h complex fluorescence interference counterscreen
[16] = phospholipid biosynthesis inhibitors in animal cells, primary screen, cell-based, LOPAC library, screen 4 (AID 1347384); conditions: phospholipid biosynthesis inhibition screen, at 10 µM
[17] = hESC survival regulators, cell-based (AID 493140); conditions: human embryonic stem cell survival screen; hits give high values;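 note: cells exposed to compounds for four days before counting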

Chain of Protein kinase 7 (PK7), Plasmodium falciparum 3D7 (PF3D7_0213400) (Q7YTF7 1-343): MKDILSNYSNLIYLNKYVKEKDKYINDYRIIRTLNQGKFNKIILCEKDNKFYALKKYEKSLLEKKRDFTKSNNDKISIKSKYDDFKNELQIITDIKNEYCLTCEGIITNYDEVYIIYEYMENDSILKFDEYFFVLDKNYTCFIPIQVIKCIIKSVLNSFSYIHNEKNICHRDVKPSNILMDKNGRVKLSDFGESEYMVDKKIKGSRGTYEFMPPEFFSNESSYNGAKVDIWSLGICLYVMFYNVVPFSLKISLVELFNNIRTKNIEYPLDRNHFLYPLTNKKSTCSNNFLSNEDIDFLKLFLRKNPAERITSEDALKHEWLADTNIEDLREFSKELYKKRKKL
Chain of Calcium-dependent protein kinase 4 (Plasmodium falciparum (isolate 3D7)) (Q8IBS5 whole entry, looked up): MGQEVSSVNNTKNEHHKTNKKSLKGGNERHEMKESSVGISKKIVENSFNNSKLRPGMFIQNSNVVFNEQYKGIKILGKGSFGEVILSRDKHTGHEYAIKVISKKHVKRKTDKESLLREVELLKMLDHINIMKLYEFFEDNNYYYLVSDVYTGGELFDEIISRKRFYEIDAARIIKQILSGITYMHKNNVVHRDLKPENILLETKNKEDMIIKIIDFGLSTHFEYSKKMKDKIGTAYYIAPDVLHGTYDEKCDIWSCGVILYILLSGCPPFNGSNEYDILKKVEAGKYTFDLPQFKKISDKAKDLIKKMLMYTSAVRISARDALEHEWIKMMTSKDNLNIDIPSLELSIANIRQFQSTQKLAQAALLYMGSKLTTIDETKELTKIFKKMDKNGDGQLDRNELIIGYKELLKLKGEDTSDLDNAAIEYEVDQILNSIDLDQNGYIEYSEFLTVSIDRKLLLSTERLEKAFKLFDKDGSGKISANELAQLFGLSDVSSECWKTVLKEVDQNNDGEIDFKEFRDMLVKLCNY
Chain of L-lactate dehydrogenase (Plasmodium falciparum (isolate CDC / Honduras)) (Q27743 whole entry, looked up): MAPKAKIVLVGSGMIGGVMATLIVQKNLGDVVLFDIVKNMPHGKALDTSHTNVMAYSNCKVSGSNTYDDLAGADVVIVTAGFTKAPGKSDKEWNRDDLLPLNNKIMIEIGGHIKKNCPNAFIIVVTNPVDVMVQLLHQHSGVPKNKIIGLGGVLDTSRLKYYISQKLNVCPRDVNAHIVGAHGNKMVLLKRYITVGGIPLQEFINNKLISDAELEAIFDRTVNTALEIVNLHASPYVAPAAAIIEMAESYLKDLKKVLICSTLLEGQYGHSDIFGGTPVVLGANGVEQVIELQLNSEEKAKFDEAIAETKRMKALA
Chain of Calcium-dependent protein kinase 1 (Plasmodium falciparum (isolate 3D7)) (P62344 whole entry, looked up): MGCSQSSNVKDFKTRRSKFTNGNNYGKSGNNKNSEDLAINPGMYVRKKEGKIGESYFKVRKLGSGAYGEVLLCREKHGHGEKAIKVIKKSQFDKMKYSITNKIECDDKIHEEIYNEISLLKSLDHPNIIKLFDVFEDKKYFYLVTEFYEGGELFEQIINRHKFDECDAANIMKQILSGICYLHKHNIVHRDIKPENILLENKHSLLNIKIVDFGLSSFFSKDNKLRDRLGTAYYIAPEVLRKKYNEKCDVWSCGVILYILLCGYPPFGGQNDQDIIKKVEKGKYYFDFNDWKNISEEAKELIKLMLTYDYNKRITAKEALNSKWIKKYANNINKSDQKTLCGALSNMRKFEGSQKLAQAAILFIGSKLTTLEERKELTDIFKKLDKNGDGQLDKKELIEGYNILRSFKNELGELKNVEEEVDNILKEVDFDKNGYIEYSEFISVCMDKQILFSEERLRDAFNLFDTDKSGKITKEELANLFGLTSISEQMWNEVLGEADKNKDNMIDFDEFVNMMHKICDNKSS
Chain of Plasmodium falciparum protein kinase 6 (PK6, PF3D7_1337100) (Q8IDW1 1-305): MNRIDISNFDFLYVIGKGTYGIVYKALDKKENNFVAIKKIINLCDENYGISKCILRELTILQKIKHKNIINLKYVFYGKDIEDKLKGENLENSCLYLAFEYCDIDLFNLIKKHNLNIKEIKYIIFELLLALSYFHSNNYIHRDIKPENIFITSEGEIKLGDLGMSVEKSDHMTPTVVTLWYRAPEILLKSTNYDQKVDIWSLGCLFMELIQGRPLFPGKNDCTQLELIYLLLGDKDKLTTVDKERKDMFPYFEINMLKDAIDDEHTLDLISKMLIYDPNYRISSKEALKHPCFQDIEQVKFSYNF
Chain of Tyrosine-protein kinase ABL1 (Homo sapiens) (P00519 whole entry, looked up): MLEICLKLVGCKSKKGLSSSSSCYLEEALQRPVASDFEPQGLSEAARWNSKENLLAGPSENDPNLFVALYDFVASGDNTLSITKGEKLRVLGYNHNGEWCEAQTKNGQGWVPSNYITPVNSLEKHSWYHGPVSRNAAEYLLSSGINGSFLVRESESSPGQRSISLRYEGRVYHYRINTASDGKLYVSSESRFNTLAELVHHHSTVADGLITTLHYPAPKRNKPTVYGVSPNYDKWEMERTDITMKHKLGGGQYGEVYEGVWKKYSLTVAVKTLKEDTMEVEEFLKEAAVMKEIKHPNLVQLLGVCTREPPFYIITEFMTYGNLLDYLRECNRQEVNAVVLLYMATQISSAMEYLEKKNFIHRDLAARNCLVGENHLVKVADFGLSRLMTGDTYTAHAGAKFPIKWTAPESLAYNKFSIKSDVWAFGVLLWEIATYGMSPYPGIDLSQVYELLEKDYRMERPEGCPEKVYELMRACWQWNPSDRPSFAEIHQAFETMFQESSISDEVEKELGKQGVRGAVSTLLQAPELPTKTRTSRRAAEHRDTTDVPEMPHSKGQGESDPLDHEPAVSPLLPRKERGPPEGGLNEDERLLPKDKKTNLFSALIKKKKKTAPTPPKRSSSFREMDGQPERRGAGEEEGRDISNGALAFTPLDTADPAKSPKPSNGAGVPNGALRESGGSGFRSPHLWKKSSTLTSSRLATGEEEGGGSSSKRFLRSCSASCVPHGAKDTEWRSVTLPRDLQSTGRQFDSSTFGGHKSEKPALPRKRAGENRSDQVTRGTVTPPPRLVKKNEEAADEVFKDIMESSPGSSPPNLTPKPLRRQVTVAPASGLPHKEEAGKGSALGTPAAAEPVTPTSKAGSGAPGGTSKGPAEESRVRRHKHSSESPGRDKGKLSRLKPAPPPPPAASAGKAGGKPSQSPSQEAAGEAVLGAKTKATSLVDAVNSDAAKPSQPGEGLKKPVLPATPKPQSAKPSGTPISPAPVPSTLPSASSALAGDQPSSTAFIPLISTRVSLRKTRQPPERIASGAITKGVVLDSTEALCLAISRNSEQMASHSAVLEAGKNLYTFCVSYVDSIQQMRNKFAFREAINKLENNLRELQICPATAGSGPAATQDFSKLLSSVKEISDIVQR

For `Cc1ccc(O)cc1Nc1ccnc2cc(-c3ccccn3)ccc12`, the growth inhibition [1] was 98% (active), the inhibition [2] was 6% and the inhibition [3] was -2%. For the same molecule, the growth inhibition [4] was 97% (active), the outcome [5] was “inactive” and the outcome [6] was “inactive”. The outcome [7] was “inactive” and the outcome [8] was “inactive”.
In the case of `Cn1cc(/C=C2\C(=O)Nc3cccnc32)c2ccccc21`, the AC50 [9] is reported as 8.33 µM (active).
In the case of `Nc1ncnc2occ(-c3ccc(NC(=O)Nc4cc(C(F)(F)F)ccc4F)cc3)c12`, the growth inhibition [1] is reported as 99% (active), the inhibition [2] is reported as 57% (active) and the inhibition [3] is reported as -1%. For the same molecule, the growth inhibition [4] was 99% (active), the outcome [7] was “inactive” and the outcome [8] was “inactive”.
With `Cn1c(=O)c(Oc2ccc(F)cc2F)cc2cnc(NC3CCOCC3)nc21` the outcome [9] was “inactive”.
`Fc1ccc(-c2nc3n(c2-c2ccncc2)CCS3)cc1` showed a remaining activity [10] of 117%.
With `NC(=O)c1ccc(-c2nc(-c3ccc4c(c3)OCO4)c(-c3ccccn3)[nH]2)cc1` the remaining activity [10] was 110%, the fold fluorescence [11] was 18.6 [at 130.1 µM] and the outcome [12] was “inactive”.
Work on `CN(C)c1cc2c(Nc3ccc4c(cnn4Cc4ccccc4)c3)ncnc2cn1` yielded a period change [13] of 0.33 h, an inhibition [14] of -1% and a fluorescence ratio (interference) [15] of 1. The outcome [16] was “inactive”.
For `COc1ccc(-c2oc3ncnc(N)c3c2-c2ccc(NC(=O)Nc3cc(C(F)(F)F)ccc3F)cc2)cc1`, the AC50 [9] was 3.72 µM (active).
In the case of `Cn1cc(C2=C(c3cn(CCCSC(=N)N)c4ccccc34)C(=O)NC2=O)c2ccccc21`, the survival [17] is reported as 72.7, the remaining activity [10] is reported as 106% and the fold fluorescence [11] is reported as 10.1 [at 109.3 µM].
Work on `CN(C)c1cc2c(Nc3ccc4nc(Cc5ccccc5)[nH]c4c3)ncnc2cn1` yielded a growth inhibition [1] of 29%, an inhibition [2] of 11% and an inhibition [3] of 0%. The growth inhibition [4] was 85% (active), the outcome [5] was “inactive” and the outcome [6] was “inactive”. For the same molecule, the outcome [7] was “inactive” and the outcome [8] was “inactive”.
